# Test results as given in PubChem BioAssay AID1508602 (The Scripps Research Institute Molecular Screening Center, 2020).
# Screen size: about 650,000 compounds; about 6,800 (1%) were called active. This excerpt belongs to a sample that is enriched for actives. Unmarked numbers belong to inactive results. Rule as the data show it: active = activation above about 4.9%; inactive = the rest.
# Biological target: G-protein coupled receptor 151 (Homo sapiens) (UniProt Q8TDV0)
# Assay: activates the human receptor GPR151, primary screen, cell-based, PathHunter beta-arrestin, luminescence (AID 1508602);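 also: 0% = median of compound wells and 100% = cells with positive control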
# Details: PathHunter beta-arrestin GPR151 cells, at 11.2 µM, active compounds read high
# Chain of G-protein coupled receptor 151 (Homo sapiens) (Q8TDV0 whole entry, looked up): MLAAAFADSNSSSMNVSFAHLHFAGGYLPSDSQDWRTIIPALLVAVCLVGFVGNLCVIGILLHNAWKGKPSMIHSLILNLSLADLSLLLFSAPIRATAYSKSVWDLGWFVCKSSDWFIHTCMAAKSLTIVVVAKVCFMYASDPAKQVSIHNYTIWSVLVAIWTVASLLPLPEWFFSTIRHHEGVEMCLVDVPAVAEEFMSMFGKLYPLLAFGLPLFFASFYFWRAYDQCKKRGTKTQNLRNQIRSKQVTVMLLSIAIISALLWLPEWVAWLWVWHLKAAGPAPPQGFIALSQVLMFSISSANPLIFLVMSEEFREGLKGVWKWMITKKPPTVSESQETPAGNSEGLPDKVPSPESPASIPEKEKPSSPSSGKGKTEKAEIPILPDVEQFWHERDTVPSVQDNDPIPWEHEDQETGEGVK
row,SMILES,activation
1,Fc1ccc(Nc2nc3ccccc3n3cnnc23)cc1,-0.0284%
2,COc1cc(/C=N/n2nnnc2N)ccc1OCCC(C)C,1.35%
3,O=C(NCCc1c[nH]c2ccccc12)c1cccs1,-0.507%
4,Oc1ccc(Cn2cc[nH]c2=S)cc1,8.86% (active)
5,Cc1nnc(SCC(=O)Nc2cccc(Cl)c2)[nH]c1=O,0.326%
6,Cc1nc(CNCc2ccc(OCC(O)CN(C)Cc3ccccc3)cc2)n[nH]1 (centres undefined),0.224%
7,COc1ccc(/C=N/N=C2/NC(=O)CS2)c(OC)c1,-0.156%
8,CC(C)(C)OC(=O)N1CCC[C@H]1C(=O)c1cccnc1,0.241%
9,Cc1ccc2c(c1)N(CC(=O)N1CCC(C)CC1)C(=O)c1cccnc1O2,5.35% (active)
10,CCOC(=O)c1cnc2c(C)c(Cl)ccc2c1Nc1cccc(C)c1,1.7%
11,COCCn1c(C)cc(C(=O)COC(=O)C2COc3ccccc3O2)c1C (centres undefined),0.229%
12,CN(CC(=O)Nc1c(F)cccc1F)S(=O)(=O)c1ccc(Cl)cc1,0.4%
13,c1ccc(N2CCN(c3ccccn3)CC2)nc1,-0.177%
14,CC(C)CC(=O)Nc1ccc(NC(=O)CC(C)C)c(Cl)c1,0.466%
15,COCCCNC(=O)c1nnc(-c2ccccc2)o1,-0.472%
16,CCC(C)C(=O)NCc1nnc2n1CCN(C(=O)c1sc(C)nc1C)CC2 (centres undefined),-0.99%
17,CC(C)n1c(Nc2ccc3ncccc3c2)nc2c(NC3CC3)ncnc21,7.49% (active)
18,O=C(O)C1CC=C(Cl)CC1C(=O)Nc1cccc([N+](=O)[O-])c1 (centres undefined),-0.78%
19,COc1ccc(C2(C)NC(=O)N(CC(=O)NCCc3ccccc3)C2=O)cc1 (centres undefined),-0.0334%
20,NC(=O)Cn1c(=O)n(CCCCC(=O)NCCc2ccccc2)c(=O)c2ccccc21,-0.245%
21,CCc1cc(C(=O)COc2ccc([N+](=O)[O-])cc2)c(O)cc1O,-0.273%
22,CC(C)(C)NC(=O)C1CC(c2ccccc2Cl)=NO1 (centres undefined),1.12%
23,CCC1(c2ccc(Cl)cc2Cl)NC(=S)N(c2ccc(C)c(C)c2)N1 (centres undefined),6.17% (active)
24,COc1cc(/C=C2/NC(=O)N(Cc3ccc(Br)cc3)C2=O)ccc1O,-0.481%
25,C=CCNC(=O)C(=O)NCC1OCCCN1S(=O)(=O)c1ccccc1 (centres undefined),5.93% (active)
26,Clc1ccccc1C1C=C(c2ccc(I)cc2)Nc2nnnn21 (centres undefined),13.5% (active)
27,CCOC(=O)c1oc2ccc(Br)cc2c1C,1.27%
28,Cc1ccc(CNC(=O)CCC2CCCN(C(=O)c3cccc(-c4ccco4)c3)C2)o1 (centres undefined),-0.6%
29,CC(=O)c1c(C)[nH]c(C(=O)CN2CCN(C(=O)c3ccccc3)CC2)c1C,0.331%
